# Measurements: PubChem BioAssay (EPA / NIEHS)
# Results filed as inconclusive are left out. The source made the active and inactive calls. How the source made its calls: active means hit-call score of the fitted dose curve at least 0.9, where 1 is the maximum; inconclusive means response in the unintended direction; inactive means score below 0.9.
# Assays:
# [1] = target: Retinoic acid receptor alpha (Homo sapiens) (UniProt P10276); assay: NVS_NR_hRAR_Antagonist: NovaScreen (NVS) Nuclear Receptor Binding Assay for human Retinoic Acid Alpha Receptor Antagonism (RAR) (AID 2283358)
# Sequence of Retinoic acid receptor alpha (Homo sapiens) (P10276 whole entry, looked up): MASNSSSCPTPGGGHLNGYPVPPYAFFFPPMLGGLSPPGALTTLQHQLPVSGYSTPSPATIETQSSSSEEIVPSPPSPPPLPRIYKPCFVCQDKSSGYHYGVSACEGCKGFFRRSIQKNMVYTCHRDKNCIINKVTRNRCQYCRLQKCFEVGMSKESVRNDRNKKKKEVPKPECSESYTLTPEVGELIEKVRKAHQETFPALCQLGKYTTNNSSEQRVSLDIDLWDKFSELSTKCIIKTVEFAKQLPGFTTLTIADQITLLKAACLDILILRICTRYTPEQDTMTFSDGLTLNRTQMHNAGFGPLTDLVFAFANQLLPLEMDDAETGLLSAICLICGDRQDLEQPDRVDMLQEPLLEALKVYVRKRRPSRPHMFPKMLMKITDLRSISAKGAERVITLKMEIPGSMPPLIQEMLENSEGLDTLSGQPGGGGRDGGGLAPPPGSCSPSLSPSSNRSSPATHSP
# How it was run: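 Chemicals were first tested in duplicate at 25 uM, then actives in concentration series, in a cell-free TR-FRET antagonist binding format. Measurements were taken 2 hours after dosing and loss of signal was evaluated against DMSO controls.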
# PGR (gene 5241) = PGR (gene 5241) (UniProt P06401); assay: NVS_NR_hPR: NovaScreen (NVS) Nuclear Receptor Binding Assay for human Progestron Receptor (PR) (AID 2283360);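 further: active means loss of bound radioligand signal versus DMSO baseline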
# Sequence of PGR (gene 5241) (P06401 whole entry, looked up): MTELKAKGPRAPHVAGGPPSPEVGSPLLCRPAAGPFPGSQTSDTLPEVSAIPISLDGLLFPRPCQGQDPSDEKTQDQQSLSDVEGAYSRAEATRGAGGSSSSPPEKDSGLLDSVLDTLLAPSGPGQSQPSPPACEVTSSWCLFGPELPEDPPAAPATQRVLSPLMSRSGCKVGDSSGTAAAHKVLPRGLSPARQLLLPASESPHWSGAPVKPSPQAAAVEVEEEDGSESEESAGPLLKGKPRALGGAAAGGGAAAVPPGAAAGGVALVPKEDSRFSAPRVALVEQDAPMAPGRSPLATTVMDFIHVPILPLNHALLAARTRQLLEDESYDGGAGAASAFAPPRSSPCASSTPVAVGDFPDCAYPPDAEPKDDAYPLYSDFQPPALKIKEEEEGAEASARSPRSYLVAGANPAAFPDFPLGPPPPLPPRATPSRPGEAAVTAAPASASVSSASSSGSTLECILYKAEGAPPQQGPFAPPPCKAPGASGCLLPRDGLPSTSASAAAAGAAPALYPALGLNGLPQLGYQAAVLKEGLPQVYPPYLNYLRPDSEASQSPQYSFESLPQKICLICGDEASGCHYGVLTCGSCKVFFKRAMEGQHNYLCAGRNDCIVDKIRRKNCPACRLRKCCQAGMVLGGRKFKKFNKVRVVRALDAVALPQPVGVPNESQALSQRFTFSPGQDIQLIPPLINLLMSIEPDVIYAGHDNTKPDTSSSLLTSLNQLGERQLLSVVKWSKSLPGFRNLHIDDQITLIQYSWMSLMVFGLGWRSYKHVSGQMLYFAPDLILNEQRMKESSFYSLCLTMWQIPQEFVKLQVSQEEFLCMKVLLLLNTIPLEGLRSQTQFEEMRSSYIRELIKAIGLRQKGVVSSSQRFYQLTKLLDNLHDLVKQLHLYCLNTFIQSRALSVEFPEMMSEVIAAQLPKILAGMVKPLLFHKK
# How it was run: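 Cell-free radioligand binding using receptor protein extracted from T47D cells, read by scintillation counting 18 hours after dosing. Loss of signal relative to DMSO baseline indicates displacement; primary screen single concentration 25 uM in duplicate, actives followed in concentration series.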
# [2] = target: Retinoic acid receptor alpha (Homo sapiens) (UniProt P10276); assay: NVS_NR_hRARa_Agonist: NovaScreen (NVS) Nuclear Receptor Binding Assay for human Retinoic Acid Alpha Receptor Agonism (RAR) (AID 2283361)
# How it was run: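 Compounds screened at 25 uM, duplicate, then in concentration series if active. Detection: TR-FRET gain of signal versus DMSO after 2 h with cell-free extracted RARα.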
# [3] = target: human Thyroid Receptor Alpha (TRa), THRA (gene 7067) (UniProt P10827); assay: NVS_NR_hTRa_Antagonist: NovaScreen (NVS) Nuclear Receptor Binding Assay for human Thyroid Receptor Alpha Antagonism (TRa) (AID 2283362)
# Sequence of human Thyroid Receptor Alpha (TRa), THRA (gene 7067) (P10827 whole entry, looked up): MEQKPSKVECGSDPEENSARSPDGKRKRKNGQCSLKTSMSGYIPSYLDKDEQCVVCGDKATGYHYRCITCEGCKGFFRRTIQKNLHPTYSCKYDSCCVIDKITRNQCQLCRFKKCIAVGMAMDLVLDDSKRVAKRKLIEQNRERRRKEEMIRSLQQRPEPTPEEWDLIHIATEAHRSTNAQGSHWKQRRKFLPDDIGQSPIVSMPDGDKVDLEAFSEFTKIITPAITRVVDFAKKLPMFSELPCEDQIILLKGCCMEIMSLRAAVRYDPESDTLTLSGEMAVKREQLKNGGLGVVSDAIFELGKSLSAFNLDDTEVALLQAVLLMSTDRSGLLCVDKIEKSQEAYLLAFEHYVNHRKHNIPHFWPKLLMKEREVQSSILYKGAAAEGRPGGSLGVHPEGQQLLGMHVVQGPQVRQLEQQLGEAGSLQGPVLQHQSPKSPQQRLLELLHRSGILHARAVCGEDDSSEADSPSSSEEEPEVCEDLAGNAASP
# How it was run: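 Chemicals were first screened in duplicate at 25 uM, then actives were retested in concentration series. Binding to the extracted receptor was measured 1 h after dosing by AlphaLISA chemiluminescence, with decreased signal versus DMSO scored as activity.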
# [4] = target: rat Androgen Receptor (AR), Ar (gene 24208) (UniProt P15207); assay: NVS_NR_rAR: NovaScreen (NVS) Nuclear Receptor Binding Assay for rat Androgen Receptor (AR) (AID 2283366)
# Sequence of rat Androgen Receptor (AR), Ar (gene 24208) (P15207 whole entry, looked up): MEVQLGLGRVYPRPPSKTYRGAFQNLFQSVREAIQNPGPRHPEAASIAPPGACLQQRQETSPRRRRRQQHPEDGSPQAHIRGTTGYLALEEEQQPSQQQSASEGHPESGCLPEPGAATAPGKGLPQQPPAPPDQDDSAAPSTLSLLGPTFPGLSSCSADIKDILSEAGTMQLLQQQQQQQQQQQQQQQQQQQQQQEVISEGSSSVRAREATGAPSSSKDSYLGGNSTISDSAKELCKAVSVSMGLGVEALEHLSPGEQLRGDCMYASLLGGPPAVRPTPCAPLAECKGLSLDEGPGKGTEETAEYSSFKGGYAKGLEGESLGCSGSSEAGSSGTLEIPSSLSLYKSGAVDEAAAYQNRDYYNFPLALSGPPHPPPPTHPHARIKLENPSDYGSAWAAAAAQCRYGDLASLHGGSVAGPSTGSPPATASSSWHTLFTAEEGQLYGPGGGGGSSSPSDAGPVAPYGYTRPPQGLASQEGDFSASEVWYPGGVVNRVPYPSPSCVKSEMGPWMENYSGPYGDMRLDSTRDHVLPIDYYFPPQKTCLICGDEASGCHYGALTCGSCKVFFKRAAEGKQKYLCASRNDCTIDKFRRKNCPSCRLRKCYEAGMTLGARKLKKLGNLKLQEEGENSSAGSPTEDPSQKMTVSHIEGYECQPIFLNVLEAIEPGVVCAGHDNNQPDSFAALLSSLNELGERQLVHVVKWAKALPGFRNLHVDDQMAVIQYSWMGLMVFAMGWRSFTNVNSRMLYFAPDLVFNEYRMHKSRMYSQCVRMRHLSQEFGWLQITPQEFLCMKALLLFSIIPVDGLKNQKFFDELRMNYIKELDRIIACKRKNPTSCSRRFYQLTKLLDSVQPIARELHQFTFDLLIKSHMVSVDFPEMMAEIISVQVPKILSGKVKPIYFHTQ
# How it was run: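 Actives from a duplicate single-concentration (25 uM) primary run went on to concentration series. Displacement of radioligand was counted by filtration and scintillation, 18 h post-dose, using prostate extracts from testosterone-pretreated rats, with DMSO as baseline.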
# [5] = target: human Adenosine Transporter (Adot), SLC29A1 (gene 2030) (UniProt Q99808); assay: NVS_TR_hAdoT: NovaScreen (NVS) Transporter Assay for human Adenosine Transporter (Adot) (AID 2283368)
# How it was run: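 Binding displacement on U937 extracted protein, read 1 h post-dose by filtration and scintillation counting. Primary duplicate test at 25 uM, then singleton concentration series with 50 uM top; DMSO baseline.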
# [6] = tested on: guinea pig Dopamine Transporter (DAT), gene 100714898; assay: NVS_TR_gDAT: NovaScreen (NVS) Transporter Assay for guinea pig Dopamine Transporter (DAT) (AID 2283369);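 further: active compounds lower bound radioligand signal relative to DMSO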
# How it was run: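 Test chemicals were incubated 2 h with guinea pig striatal membranes and a radioligand; bound label was separated by filtration and counted. Screening ran at 25 uM, followed by concentration-response testing to a 50 uM maximum.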
# [7] = target: Estrogen receptor (Homo sapiens) (UniProt P03372); assay: OT_ER_ERaERa_0480: Odyssey Thera (OT) 8-hour HEK293T Protein-Complementation Assay for Estrogen Receptor-alpha/-alpha Homodimer (AID 2283351);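 further: rise in fluorescence from reassembled reporter fragments on ERα LBD homodimer in nucleus or whole cell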
# Sequence of Estrogen receptor (Homo sapiens) (P03372 whole entry, looked up, the tested form may be a part): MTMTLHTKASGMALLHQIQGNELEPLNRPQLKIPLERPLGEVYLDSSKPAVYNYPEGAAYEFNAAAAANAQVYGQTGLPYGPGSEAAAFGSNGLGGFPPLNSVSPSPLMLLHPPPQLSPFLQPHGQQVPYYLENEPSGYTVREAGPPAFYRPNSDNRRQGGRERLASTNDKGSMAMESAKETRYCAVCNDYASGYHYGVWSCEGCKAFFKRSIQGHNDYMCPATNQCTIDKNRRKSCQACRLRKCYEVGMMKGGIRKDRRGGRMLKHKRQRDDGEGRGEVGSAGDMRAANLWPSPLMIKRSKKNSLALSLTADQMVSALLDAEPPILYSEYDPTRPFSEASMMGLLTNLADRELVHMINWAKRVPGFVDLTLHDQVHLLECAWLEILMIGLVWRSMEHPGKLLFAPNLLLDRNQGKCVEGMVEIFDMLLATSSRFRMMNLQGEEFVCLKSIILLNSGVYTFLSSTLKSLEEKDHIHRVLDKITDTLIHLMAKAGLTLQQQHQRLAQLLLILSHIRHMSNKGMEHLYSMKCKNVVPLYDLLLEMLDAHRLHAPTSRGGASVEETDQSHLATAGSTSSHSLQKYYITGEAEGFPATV
# How it was run: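 HEK293T cells stably expressing a PCA pair of ER alpha LBD (residues 310-547) were dosed for 8 hours. The gain in fluorescence intensity, nuclear for agonists and whole-cell for antagonists, was measured by laser scanning cytometry against DMSO vehicle.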
# [8] = target: Peroxisome proliferator-activated receptor gamma (Homo sapiens) (UniProt P37231); assay: NVS_NR_hPPARg: NovaScreen (NVS) Nuclear Receptor Binding Assay for human Peroxisome Proliferator-activated Receptor gamma (PPARg) (AID 2283370)
# How it was run: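 Fluorescence polarization measures competitive binding to extracted PPARg in a cell-free format. Reading is taken at 2 h; activity is signal loss relative to DMSO. Screening at 25 uM in duplicate preceded confirmatory dose series.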
# [9] = target: Glucocorticoid receptor (Homo sapiens) (UniProt P04150); assay: NVS_NR_hGR: NovaScreen (NVS) Nuclear Receptor Binding Assay for human Glucocorticoid Receptor (GR) (AID 2283363);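 on AC50: activity is loss of specific radioligand binding signal relative to DMSO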
# Sequence of Glucocorticoid receptor (Homo sapiens) (P04150 whole entry, looked up): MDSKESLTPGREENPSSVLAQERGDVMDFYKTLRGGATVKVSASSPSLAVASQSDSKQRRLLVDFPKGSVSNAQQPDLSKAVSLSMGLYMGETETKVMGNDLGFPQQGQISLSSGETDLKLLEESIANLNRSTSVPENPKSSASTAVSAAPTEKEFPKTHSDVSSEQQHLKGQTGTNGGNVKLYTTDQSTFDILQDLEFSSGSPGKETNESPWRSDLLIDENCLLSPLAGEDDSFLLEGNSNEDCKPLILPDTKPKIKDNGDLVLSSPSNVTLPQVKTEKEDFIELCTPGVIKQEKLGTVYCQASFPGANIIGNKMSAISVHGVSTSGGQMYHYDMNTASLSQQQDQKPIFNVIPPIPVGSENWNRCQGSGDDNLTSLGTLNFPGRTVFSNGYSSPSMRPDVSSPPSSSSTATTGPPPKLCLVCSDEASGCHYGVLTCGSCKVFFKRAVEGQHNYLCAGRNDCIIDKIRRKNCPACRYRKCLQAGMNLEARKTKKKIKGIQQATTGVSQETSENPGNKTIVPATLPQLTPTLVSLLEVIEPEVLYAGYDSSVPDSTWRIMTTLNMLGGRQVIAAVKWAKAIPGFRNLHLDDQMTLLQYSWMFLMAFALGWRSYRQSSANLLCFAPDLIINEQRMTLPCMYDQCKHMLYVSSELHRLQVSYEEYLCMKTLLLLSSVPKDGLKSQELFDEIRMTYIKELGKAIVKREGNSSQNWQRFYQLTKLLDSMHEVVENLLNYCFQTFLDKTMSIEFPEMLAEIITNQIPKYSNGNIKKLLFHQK
# How it was run: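 Single-readout cell-free binding: radioligand plus extracted receptor, 16-hour dosing, filter radiodetection; 25 uM duplicate primary, concentration series secondary.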
# [10] = target: T1, Estrogen receptor (Homo sapiens) + Estrogen receptor beta (Homo sapiens) (UniProt P03372+Q92731); assay: OT_ER_ERaERb_0480: Odyssey Thera (OT) 8-hour HEK293T Protein-Complementation Assay for Estrogen Receptor-alpha/-beta Heterodimer (AID 2283352)
# T1 sequence (P03372 whole entry, looked up, the tested form may be a part): as the sequence (P03372 whole entry, looked up, the tested form may be a part) above
# T1 sequence (Q92731 whole entry, looked up, the tested form may be a part): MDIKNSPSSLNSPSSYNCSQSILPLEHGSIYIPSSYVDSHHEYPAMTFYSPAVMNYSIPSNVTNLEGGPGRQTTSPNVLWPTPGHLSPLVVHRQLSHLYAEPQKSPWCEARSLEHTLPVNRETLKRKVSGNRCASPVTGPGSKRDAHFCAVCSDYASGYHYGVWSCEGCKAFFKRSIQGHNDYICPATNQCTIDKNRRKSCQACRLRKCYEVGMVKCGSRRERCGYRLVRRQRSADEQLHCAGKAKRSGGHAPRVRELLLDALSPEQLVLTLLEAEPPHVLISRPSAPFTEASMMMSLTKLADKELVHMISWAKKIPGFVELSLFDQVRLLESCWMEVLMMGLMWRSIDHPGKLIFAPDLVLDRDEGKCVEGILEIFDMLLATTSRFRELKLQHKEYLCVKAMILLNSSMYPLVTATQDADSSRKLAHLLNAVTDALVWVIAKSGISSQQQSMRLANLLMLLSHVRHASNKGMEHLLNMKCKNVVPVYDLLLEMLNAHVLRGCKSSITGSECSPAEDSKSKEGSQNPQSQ
# How it was run: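 Increase in mean fluorescence intensity, measured by laser scanning plate cytometry, reported ER-alpha/ER-beta LBD complementation in HEK293T cells after 8 h chemical exposure. DMSO served as baseline; basal signal is low, punctate and cytoplasmic.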
# [11] = target: Estrogen receptor beta (Homo sapiens) (UniProt Q92731); assay: OT_ER_ERbERb_0480: Odyssey Thera (OT) 8-hour HEK293T Protein-Complementation Assay for Estrogen Receptor-beta/-beta Homodimer (AID 2283357);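 further: active means signal gain over DMSO baseline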
# Sequence of Estrogen receptor beta (Homo sapiens) (Q92731 whole entry, looked up, the tested form may be a part): as above
# How it was run: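 Fluorescence gain from complemented reporter fragments on ER-beta LBD homodimer in HEK293T was quantified against DMSO controls after 8 h treatment, fixation in 4% formaldehyde and Draq5 staining.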
# [12] = target: rat Mineralocorticoid Receptor (MR), Nr3c2 (gene 25672) (UniProt P22199); assay: NVS_NR_rMR: NovaScreen (NVS) Nuclear Receptor Binding Assay for rat Mineralocorticoid Receptor (MR) (AID 2283355)
# How it was run: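 Single-concentration duplicate screen (25 uM) of radioligand binding in adrenalectomized rat brain supernatant; scintillation detection 24 h after dosing. Positive and negative controls ran on each plate, and confirmed actives went to concentration-response.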
# [13] = target: T1, Estrogen receptor (Homo sapiens) + Estrogen receptor beta (Homo sapiens); assay: OT_ER_ERaERb_1440: Odyssey Thera (OT) 24-hour HEK293T Protein-Complementation Assay for Estrogen Receptor-alpha/-beta Homodimer (AID 2283356);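 further: heteromer of ER alpha and ER beta binding domains; hits raise reporter fluorescence and both agonists and antagonists give an increase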
# How it was run: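 Heterodimerisation of ERα (aa 310-547) and ERβ (aa 263-489) ligand binding domains was tracked as fluorescence gain in stably transfected HEK293T cells following 24 h dosing, normalised to DMSO controls.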
# [14] = target: human Serotonin Transporter (SERT), SLC6A4 (gene 6532) (UniProt P31645); assay: NVS_TR_hSERT: NovaScreen (NVS) Transporter Assay for human Serotonin Transporter (SERT) (AID 2283372)
# How it was run: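 Human platelet membrane preparation; displacement of radioligand from serotonin transporter measured after 1 h by filtration and scintillation counting. Single 25 uM duplicate screen, then concentration series for actives, with DMSO as negative baseline.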
compound,measurement,setting,value
CC1(C)CN=C(NN=C(/C=C/c2ccc(C(F)(F)F)cc2)/C=C/c2ccc(C(F)(F)F)cc2)NC1,AC50,[1],25 µM (active)
CCOP(=S)(Oc1ccc([N+](=O)[O-])cc1)c1ccccc1 (stereo not given),outcome,PGR (gene 5241),inactive
CCCCN(CCCC)SN(C)C(=O)Oc1cccc2c1OC(C)(C)C2,outcome,PGR (gene 5241),inactive
c1ccc2c(c1)Nc1ccccc1S2,outcome,[2],inactive
CCCCc1ccc(O)cc1,outcome,[2],inactive
CCCCCCCc1ccc(O)cc1,outcome,[3],inactive
same,outcome,[4],inactive
O=P(Oc1ccccc1)(Oc1ccccc1)Oc1ccccc1,outcome,[5],inactive
same,AC50,[6],18.8 µM (active)
CCC(C)(C)c1ccc(O)cc1,AC50,[6],17.3 µM (active)
ClC(Cl)c1ccccc1,outcome,[7],inactive
same,outcome,[8],inactive
CC(Cl)CN(C)C (stereo not given),outcome,PGR (gene 5241),inactive
CC(C)Nc1ccc(Nc2ccccc2)cc1,AC50,[9],25 µM (active)
same,AC50,[6],25 µM (active)
COCCOCCO,outcome,[7],inactive
same,outcome,[10],inactive
same,outcome,[11],inactive
O=[N+]([O-])c1ccc(Cl)c(Cl)c1,outcome,[7],inactive
same,AC50,[8],9.12 µM (active)
CCOP(=S)(NC(C)C)Oc1ccccc1C(=O)OC(C)C (stereo not given),outcome,[12],inactive
same,outcome,[9],inactive
O=c1ssc(Cl)c1Cl,outcome,[7],inactive
same,outcome,[11],inactive
same,outcome,[8],inactive
CSC(C)(C)C=NO,outcome,[7],inactive
same,AC50,[12],4.44 µM (active)
same,outcome,PGR (gene 5241),inactive
same,outcome,[9],inactive
same,outcome,[6],inactive
same,outcome,[8],inactive
c1ccc(OP(Oc2ccccc2)Oc2ccccc2)cc1,outcome,[7],inactive
same,outcome,[10],inactive
same,outcome,[13],inactive
same,outcome,[11],inactive
same,outcome,[8],inactive
Cc1ccc(N)cc1N,outcome,[7],inactive
same,outcome,[10],inactive
same,outcome,[13],inactive
same,outcome,[11],inactive
same,outcome,[14],inactive
Nc1cc2c3c(c1)C(c1ccccc1)=N[C@@H](NC(=O)c1cccnc1)C(=O)N3CC2,outcome,[7],inactive
same,outcome,[13],inactive
same,outcome,[11],inactive
same,outcome,PGR (gene 5241),inactive
